Reference: PubChem BioAssay
Unmarked numbers belong to inactive results.

Assay: basal S. cerevisiae growth modulation, no modifier, primary screen, OD600, strain BY4716, 24 h, basal condition (AID 1173)
Conditions: OD600, 24 h, higher = more signal, called active from +8 up or from −8 down
`O=C(NC1CC1)[C@@H]1c2ccccc2C(=O)N(C2CCCCC2)[C@H]1c1ccc(CO)cc1` showed a z-score of 0.678.
`COc1ccc(CCNC(=O)[C@@]2(c3ccc([N+](=O)[O-])cc3)CC(=O)N(C3CCCCC3)[C@@H]2c2ccc(CO)cc2I)cc1` showed a z-score of 0.633.
`C=C(COC)C(=O)CC[C@@H](OC(=O)c1ccccc1-c1ccccc1C(=O)O)c1ccccc1OCCO` showed a z-score of -1.22.

Assay: MM1S myeloma cell viability, profiling panel, resazurin fluorescence, basal, 24 h, PK04 Diversity Set (AID 1174);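 further: MM1S multiple myeloma cell line; test concentration not given here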
Conditions: higher = more signal, called active from +8 up or from −8 down
In the case of `COCCOC(=O)N1C(=O)[C@@]2(c3cc(C#CCCO)ccc31)[C@H](C(=O)N1CCN(c3ncccn3)CC1)[C@H]1C(=O)O[C@H](c3ccccc3)[C@H](c3ccccc3)N1[C@@H]2c1ccc(OCCO)cc1`, the z-score is reported as -0.632.
In the case of `CC[C@@H](O[Si](C#C[Si](C(C)C)(C(C)C)C(C)C)(C(C)C)C(C)C)c1cn(Cc2cccc(Cl)c2)nn1`, the z-score is reported as 0.0769.
`COCCOC(=O)N1C(=O)[C@@]2(c3cc(C#CCC(C(=O)OC)C(=O)OC)ccc31)[C@H](c1ccc(O)cc1)N1[C@H](c3ccccc3)[C@H](c3ccccc3)OC(=O)[C@H]1[C@@H]2C(=O)N1CCc2cc(OC)c(OC)cc2C1` showed a z-score of 0.222.
With `Cc1ccc(S[C@]2(C(=O)NCCN3CCOCC3)CC(=O)N(C(C)C)[C@@H]2c2ccc(CO)cc2I)cc1` the z-score was -2.29.
`CC(C)c1ccc(NN2C(C(O)c3ccccc3)C=CC3C(=O)N(c4ccccc4)C(=O)C32)cc1` (centres undefined) gave a z-score of -2.57.
In the case of `CC(C)C(=C=CC[C@H](O)c1cccc(OCCO)c1)C[C@H](O)c1ccccn1`, the z-score is reported as 0.106.
Compound `COCCOC(=O)N1C(=O)[C@@]2(c3cc(C#CCNC(N)=O)ccc31)[C@H](c1ccc(O)cc1)N1[C@H](c3ccccc3)[C@H](c3ccccc3)OC(=O)[C@H]1[C@@H]2C(=O)N1CCc2cc(OC)c(OC)cc2C1` has a z-score of -0.202.
In the case of `[N-]=[N+]=NCc1ccccc1[C@H]1OC(c2ccc(OCCCO)cc2)=N[C@@]1(Cc1ccccc1N=[N+]=[N-])C(=O)N1CCOCC1`, the z-score is reported as -2.46.
Compound `C=C(CCCC)/C(=C/C[C@@H](OC(C)=O)c1cccc(OCCO)c1)c1cc(C(=O)OC)ccc1OC` has a z-score of 0.0348.
For `C=CCNC(=O)[C@H]1[C@@H]2C(=O)O[C@@H](c3ccccc3)[C@@H](c3ccccc3)N2[C@@H](c2ccc(OCCO)cc2)[C@]12C(=O)N(C(=O)OCCOC)c1ccc(C#CCC(C(=O)OC)C(=O)OC)cc12`, the z-score was -0.374.
In the case of `C=CCOC(=O)[C@@H]1[C@H]2C(=O)O[C@H](c3ccccc3)[C@H](c3ccccc3)N2[C@H](c2ccc(OCCOC(=O)[C@@H]3C[C@@H]4C(=O)N[C@@H](CC(C)C)C(=O)N4[C@@H]3c3ccc(O)cc3)cc2)[C@@]12C(=O)Nc1ccc(I)cc12`, the z-score is reported as 0.246.
`COC(=O)[C@@]1(Cc2ccc(F)cc2)[C@H]2c3cc(C(=O)N4CCCC4)n(C[C@H](O)CO)c3C[C@H]2CN1C(=O)c1ccccc1` showed a z-score of -0.765.
In the case of `COc1cc2c(cc1O)C(C)N(Cc1sc3ccccc3c1Cl)CC2` (centres undefined), the z-score is reported as 0.0446.
Compound `Cc1ccc(S(=O)(=O)N2[C@@H](c3ccccc3)C(C(=O)O)=CC[C@H]2c2ccc(F)cc2)cc1` has a z-score of -0.3.
Compound `C=C(C(=O)CC[C@@H](OC(=O)c1ccccc1-c1ccccc1C(=O)O)c1ccc(OCCO)cc1)C(C)C` has a z-score of 0.089.
Work on `C=CC[C@H](OC(=O)Nc1ccc(SC)cc1)c1ccc(O)c(F)c1` yielded a z-score of -0.868.
With `O=C1c2ccccc2[C@@]2(Cc3ccccc3N(CC(F)(F)F)C2=O)[C@H](c2ccc(CO)cc2)N1Cc1ccccc1` the z-score was -0.0925.
In the case of `C#CCN(C(=O)OC(C)(C)C)[C@H](CO)c1ccccc1`, the z-score is reported as -0.351.
In the case of `COC(=O)[C@@]1(Cc2ccc(F)cc2)[C@H]2c3cc(C(=O)N4CCCC4)n(CCc4c[nH]c5cc(F)ccc45)c3C[C@H]2CN1C(=O)c1ccccc1`, the z-score is reported as -0.0568.
Work on `CC[C@@H]1C=C(C(=O)O)[C@H](c2cccc(Cl)c2)N1S(=O)(=O)c1ccc(C)cc1` yielded a z-score of -0.869.
With `C=CCNC(=O)[C@@H]1[C@H]2C(=O)O[C@H](c3ccccc3)[C@H](c3ccccc3)N2[C@H](c2ccc(OCCO)cc2)[C@@]12C(=O)N(C(=O)OCCOC)c1ccccc12` the z-score was -0.522.
`COCCCNC(=O)[C@@]1(CCC(=O)OC(C)(C)C)N=C(c2ccc(OCCCO)cc2)O[C@H]1c1ccccc1` gave a z-score of 0.34.
`CC(C)C[C@@H]1NC(=O)[C@@H]2C[C@H](C(=O)NCCCCCCNC(=O)CS)[C@H](c3ccc(O)cc3)N2C1=O` showed a z-score of -0.471.
`C=C(COC)/C(=C/C[C@@H](OC(=O)c1ccncc1)c1ccccc1OCCO)c1cnc2ccccc2c1` gave a z-score of 0.028.
`C=C(C(=O)CC[C@H](OC(=O)c1ccccc1-c1ccccc1C(=O)O)c1ccc(OCCO)cc1)C(C)C` gave a z-score of -0.22.
With `COC(=O)Cn1c(C(=O)N(C)C)cc2c1C[C@H]1CN(C(=O)c3ccccc3)[C@@](Cc3ccccc3)(C(=O)OC)[C@@H]21` the z-score was 0.52.
For `COc1cc(Cc2cc3c(c(-c4ccccc4)n2)[Si](C(C)C)(C(C)C)OC3)cc(OC)c1OC`, the z-score was 1.03.
For `[N-]=[N+]=NCc1ccccc1[C@H]1OC(c2ccc(OCCCO)cc2)=N[C@@]1(Cc1ccccc1N=[N+]=[N-])C(=O)O`, the z-score was 0.119.
`COC(=O)c1c2oc(c1C(=O)OC)C(=O)N[C@H](Cc1ccccc1)Cn1cc(nn1)C1(CCCCC1)NC(=O)N[C@H](CO)CC2` gave a z-score of 0.247.
Compound `CC(C)N1CC=CC23O[C@@H]4/C=C\CCCOC(=O)C4[C@H]2C(=O)N(C(C)CO)[C@@H]3C1=O` (some centres undefined) has a z-score of 0.832.
Compound `O=C1C2C=CC(C(O)C3CCCCC3)N(Nc3ccccc3F)C2C(=O)N1c1ccccc1` (centres undefined) has a z-score of -0.631.
`CC1CC/C=C\[C@H]2OC34C=CCN(C(C)C)C(=O)[C@H]3N(C(C)CO)C(=O)[C@@H]4C2C(=O)O1` (some centres undefined) showed a z-score of 1.05.
`CC(C)(C)OC(=O)CC[C@@]1(C(N)=O)N=C(c2ccc(OCCCO)cc2)O[C@@H]1c1ccccc1CN=[N+]=[N-]` showed a z-score of -0.599.
In the case of `O=C(NC1CC1)[C@@H]1c2ccccc2C(=O)N(C2CCCCC2)[C@H]1c1ccc(CO)cc1`, the z-score is reported as -1.27.
`COc1ccc(CCNC(=O)[C@@]2(c3ccc([N+](=O)[O-])cc3)CC(=O)N(C3CCCCC3)[C@@H]2c2ccc(CO)cc2I)cc1` showed a z-score of -0.949.
Compound `C=C(COC)C(=O)CC[C@@H](OC(=O)c1ccccc1-c1ccccc1C(=O)O)c1ccccc1OCCO` has a z-score of -1.95.
